Most compounds without a hit are left out; they make up all but 6.5% or so of the library.
MARV entry inh – inhibitors of Marburg virus binding or cell entry; Marburg virus pseudotyped entry inhibition, cell reporter; hit rate 1.8% among 300,000; Potency, µM (doses to about 37.8 µM), for inactives: at the top dose activity change, negative = inhibition, hits mostly inhibitors; calls by dose curve; tested in HEK293 cells; further: potency means the concentration at half of the fitted maximal effect
HCMV inh – inhibitors of human cytomegalovirus | HFF cells, HCMV-luciferase reporter, 72 h; stronger effect = lower value | activity change, negative = inhibition, % at 57.5 µM | hit rate 4.5% among 410,000; in the data active means activity change below about -60%; inconclusive means no clear call, values can overlap the other calls; inactive means above about -39%
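Luciferase read-out from HCMV-luciferase-infected HFFs (MOI 1 PFU/cell) 72 h post infection at 37C; compounds added after 16 h cell attachment; activity normalized between buffer-only basal and Salinomycin (10uM) inhibitor controls.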
Lassa entry inh – Lassa virus entry inhibition | AID 540256 | Potency, µM (series often up to 37.9 µM), for inactives: at the top dose activity change, negative = inhibition, usual class: inhibitors | Lassa virus pseudotype entry inhibition, cell reporter | hit rate 1.2% among 300,000; calls by dose curve; tested in HEK293 cells; further: potency means the concentration at half of the fitted maximal effect; nearly all actives have a fitted effect of over 50% in size
VACV mCherry inh – inhibitors of vaccinia virus infection (mCherry reporter signal); Potency, µM (doses to about 36.5 µM), for the others: at the highest dose activity change, negative = inhibition, actives largely listed as inhibitors; AID 720579; hit rate 0.63% among 310,000; Vaccinia virus mCherry reporter infection, fluorescence; calls by dose curve; tested in A549 cells; further: potency means the concentration at half of the fitted maximal effect; nearly all actives have a fitted effect of over 35% in size
FMDV inh – foot and mouth disease virus antiviral activity; FMDV antiviral cell-based qHTS; Potency, µM (top dose mostly 57.9 µM), for the others: at the top dose activity change, negative = inhibition, actives largely listed as inhibitors; hit rate 1.2% among 410,000; calls by dose curve; tested in HEK293T cells; further: read-out not given here; potency means the concentration at half of the fitted maximal effect; nearly all actives have a fitted effect of over 45% in size
VACV Venus inh – inhibitors of vaccinia virus (Venus reporter); Potency, µM (highest dose often 36.5 µM), for the others: top-dose activity change, negative = inhibition, most hits filed as inhibitors; AID 720580; Vaccinia virus Venus reporter expression, fluorescence; hit rate 0.46% among 330,000; calls by dose curve; tested in A549 cells; further: potency means the concentration at half of the fitted maximal effect; nearly all actives have a fitted effect of over 30% in size
Numbers without * were called inactive; [ ] = dose if it differs, or a comment. On the % scale 0 is the no-effect control and ±100 the full control effect.

`COc1ccc(NC(=O)c2c(N)no[n+]2[O-])cc1` gave MARV entry inh -23.6%[46.1 µM], HCMV inh inconclusive, Lassa entry inh inconclusive, VACV mCherry inh -28.1%, FMDV inh 44.3% and VACV Venus inh -27.5%.
For COc1ccc(/C=C2\SC(=O)N(CC(=O)NCCC(C)C)C2=O)cc1OC the results were MARV entry inh 16.5%, HCMV inh -17.0, Lassa entry inh 1.4%, VACV mCherry inh -13.1%, FMDV inh -1.0% and VACV Venus inh -5.7%.
For CC1=C/C(=C\c2ccc(N(C)C)cc2)c2ccccc21 the results were VACV mCherry inh -20.8% and VACV Venus inh -16.0%.
For CN(C)CCNC(=O)c1cccc(-c2cnc3c(NC=O)cc(-c4ccc(F)cc4)cn23)c1 the results were HCMV inh inconclusive, VACV mCherry inh 0.5%, FMDV inh 1.8% and VACV Venus inh -23.3%.
CC(=O)c1ccc(N2CCN(C(=O)c3cn(C)c(=O)c4c3c3ccccc3n4C)CC2)cc1 was read as MARV entry inh inconclusive, HCMV inh 23.0, Lassa entry inh -10.1%[46.1 µM], VACV mCherry inh 2.3%, FMDV inh -5.8% and VACV Venus inh -1.6%.
For O=C(C1CCC1)N1CCCc2cc(S(=O)(=O)N3CCN(c4cccc(Cl)c4)CC3)ccc21 the results were HCMV inh -9.3, Lassa entry inh inconclusive, VACV mCherry inh -5.6%, FMDV inh -28.0% and VACV Venus inh -9.3%.
Screening CCc1ccc(NC(=O)CSc2nc3n[nH]c(C)c3c(=N)n2-c2ccccc2C)cc1 returned HCMV inh inconclusive, Lassa entry inh inconclusive, VACV mCherry inh inconclusive, FMDV inh 0.0% and VACV Venus inh inconclusive.
C=CCNC(=S)N/N=C/c1ccc(C(F)(F)F)cc1 was read as HCMV inh -86.1* and FMDV inh inconclusive.
`Cc1ccc(NC2=CC(=O)C(=O)c3ccccc32)c(C)c1` gave HCMV inh -96.3* and FMDV inh inconclusive.
CCC1CCCCN1S(=O)(=O)c1ccc(NC(=O)c2nc(S(C)(=O)=O)ncc2Cl)cc1 (configuration not stated) was read as MARV entry inh 8.91µM*, HCMV inh -112.8*, Lassa entry inh inconclusive, VACV mCherry inh inconclusive, FMDV inh 31.6µM* and VACV Venus inh inconclusive.
`CCCS(=O)(=O)NCCc1cc2c(OC)ccc(OC)c2[nH]c1=O` gave MARV entry inh 23.1%, HCMV inh -77.2*, Lassa entry inh 7.5%, VACV mCherry inh -19.0%, FMDV inh -23.7% and VACV Venus inh -11.8%.
Nc1nonc1-n1nnc(C(=O)N/N=C/c2cccc(Cl)c2)c1-c1cccs1 was read as MARV entry inh 22.1%[46.1 µM], HCMV inh active, Lassa entry inh -3.0%[46.1 µM], VACV mCherry inh -6.4%, FMDV inh -6.1% and VACV Venus inh -18.6%.
`CCc1ccc(NC(=O)C(=O)NCCc2sc(-c3ccc(C)cc3)nc2C)cc1` gave HCMV inh 13.9, Lassa entry inh inconclusive, VACV mCherry inh 6.2%, FMDV inh -5.5% and VACV Venus inh 4.9%.
`CCCc1ccc(S(=O)(=O)N2CCC(c3nnc(-c4cccc(C)c4)o3)CC2)cc1` gave MARV entry inh -25.5%[46.1 µM], HCMV inh -77.7*, Lassa entry inh 2.3%[46.1 µM], VACV mCherry inh -15.2%, FMDV inh 5.3% and VACV Venus inh -18.9%.
`O=C(Oc1c(CN2CCOCC2)cc(Cl)c2cccnc12)c1cccs1` gave MARV entry inh 10µM*, HCMV inh -98.2*, Lassa entry inh inconclusive, VACV mCherry inh inconclusive, FMDV inh -16.9% and VACV Venus inh inconclusive.
Cn1c(=O)c2cc(NC(=S)NC3CCCCC3)ccc2n1Cc1cccc(C(F)(F)F)c1 was read as HCMV inh -70.5*, VACV mCherry inh inactive, FMDV inh 8.0% and VACV Venus inh -8.8%.
Screening COCCn1c(=O)c(-c2ccc(Cl)cc2)nc2cnc(N3CCOCC3)nc21 returned FMDV inh -14.3%.

High-throughput results deposited in PubChem BioAssay by National Center for Advancing Translational Sciences (NCATS).
